Measurements: PubChem BioAssay (NCATS)
Where “and” joins values, the source holds several entries; their conditions need not be identical. Equal entries are not always repeated. Inconclusive results are not listed. The source holds several records for some structures; these can differ, active in one and inactive in another. Calls of active or inactive are those of the source. Unless noted, calls come from the whole dose curve; as a rule, active = well fitted curve in the direction sought with a large enough effect; inconclusive = small, poorly fitted or top-dose-only effect, or another doubt; inactive = no such curve, though single readings can be large; an effect the other way counts as inactive or inconclusive.

What was measured:
JEG-3 = assay: Primary qHTS to identify gynecologic anti-cancer compounds using libraries of approved drugs and bioactive compounds (AID 1345084); settings: Gynecologic cancer cell panel viability, ATPlite luminescence, 48 h; series mostly up to 57.5 µM; note: nearly all actives have a fitted effect of over 55% in size; note: potency is the fitted concentration of half-maximal effect
How it was run: (§1)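 In this quantitative HTS, cell killing is estimated from loss of ATP-dependent luciferase light. Cells see five compound concentrations over a 48 h exposure.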

OV90 = assay: as above; settings: Gynecologic cancer cell panel viability, ATPlite luminescence, 48 h; series mostly up to 57.5 µM
How it was run: as §1

PA-1 = assay: as above; settings: Gynecologic cancer cell panel viability, ATPlite luminescence, 48 h; series mostly up to 57.5 µM
How it was run: as §1

SKOV3 = assay: as above; settings: Gynecologic cancer cell panel viability, ATPlite luminescence, 48 h; series mostly up to 57.5 µM
How it was run: as §1

Tov-21-G = assay: as above; settings: Gynecologic cancer cell panel viability, ATPlite luminescence, 48 h; series mostly up to 57.5 µM
How it was run: as §1

Tov112D = assay: as above; settings: Gynecologic cancer cell panel viability, ATPlite luminescence, 48 h; series mostly up to 57.5 µM
How it was run: as §1

[1] = Drug repurposing screens with cells derived from glioblastoma tumor samples (AID 1345199); settings: GBM patient neurospheres viability, ATP luminescence, 48 h; note: nearly all actives have a fitted effect of over 40% in size; note: potency is the fitted concentration of half-maximal effect; for activity, negative = cell killing: % is set by controls: 0 for no effect and ±100 for the full control effect
How it was run: (§2)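 Four patient lines of CD133+ GBM neurospheres were screened at several concentrations; hits were retested in those lines plus three slower-growing GBM lines, using 48-hour treatment and ATP-based viability.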

astro = assay: as above; settings: viability, ATP luminescence, 48 h; series mostly up to 45.9 µM
How it was run: as §2

[2] = biological target: Nuclear receptor subfamily 1 group I member 2 (Rattus norvegicus) (UniProt Q9R1A7); assay: qHTS assay for small molecule activators of the rat pregnane X receptor (rPXR) signaling pathway (AID 651751; call rule not given here; note: 0% is about no effect); settings: rPXR reporter cells, luciferase (One-Glo), 24 h
[3] = at 45.9 µM (top of the series), tumour line B
[4] = at 45.9 µM (top of the series), tumour line D
[5] = at 46 µM (top of the series), tumour line A
[6] = at 46.1 µM (top of the series), tumour line C
[7] = at 20 µM (top of the series), tumour line C
[8] = at 21.2 µM (top of the series), tumour line B
[9] = at 21.2 µM (top of the series), tumour line D
[10] = at 21.3 µM (top of the series), tumour line A

Nuclear receptor subfamily 1 group I member 2 (Rattus norvegicus), sequence (Q9R1A7 whole entry, looked up): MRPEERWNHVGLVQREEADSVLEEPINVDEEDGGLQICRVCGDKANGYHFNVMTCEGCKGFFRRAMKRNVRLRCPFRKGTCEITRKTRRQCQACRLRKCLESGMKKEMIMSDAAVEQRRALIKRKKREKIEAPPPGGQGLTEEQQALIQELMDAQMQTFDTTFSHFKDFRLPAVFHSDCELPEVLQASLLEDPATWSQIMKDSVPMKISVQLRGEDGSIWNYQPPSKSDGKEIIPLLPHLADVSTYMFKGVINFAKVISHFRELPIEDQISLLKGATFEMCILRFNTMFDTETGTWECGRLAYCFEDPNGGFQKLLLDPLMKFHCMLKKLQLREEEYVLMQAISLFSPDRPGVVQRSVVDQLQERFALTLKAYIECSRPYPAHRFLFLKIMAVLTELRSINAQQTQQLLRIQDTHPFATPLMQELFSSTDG

CC(C(=O)O)c1ccc(CC2CCCC2=O)cc1 (centres undefined)
inactive: Potency (JEG-3) | Potency (OV90) | Potency (PA-1) | Potency (SKOV3) | Potency (Tov-21-G) | Potency (Tov112D) | activity, negative = cell killing [1, 3] -3.22% | activity, negative = cell killing [1, 4] 4.21% | activity, negative = cell killing [1, 5] -18.9% | activity, negative = cell killing [1, 6] -19.4% | Potency (astro)

Cc1ccc(Cl)c(Nc2ccccc2C(=O)O)c1Cl
inactive: Potency (JEG-3) | Potency (OV90) | Potency (PA-1) | Potency (SKOV3) | Potency (Tov-21-G) | Potency (Tov112D) | activity, negative = cell killing [1, 3] -5.7% | activity, negative = cell killing [1, 4] -0.35% | activity, negative = cell killing [1, 5] -28.2% | activity, negative = cell killing [1, 6] -24.9%

COC(=O)[C@@H](N)Cc1ccc(O)c(O)c1
inactive: Potency (JEG-3) | Potency (OV90) | Potency (PA-1) | Potency (SKOV3) | Potency (Tov-21-G) | Potency (Tov112D)

C#CCN(C)CCCOc1ccc(Cl)cc1Cl
inactive: Potency (JEG-3) | Potency (OV90) | Potency (PA-1) | Potency (SKOV3) | Potency (Tov-21-G) | Potency (Tov112D) | activity, negative = cell killing [1, 3] -0.374% | activity, negative = cell killing [1, 4] -15.7% | activity, negative = cell killing [1, 5] -39.4% | activity, negative = cell killing [1, 6] -14.2% | Potency (astro)

CN1C(=O)CC[C@H]1c1cccnc1
inactive: Potency (JEG-3) | Potency (OV90) | Potency (PA-1) | Potency (SKOV3) | Potency (Tov-21-G) | Potency (Tov112D) | activity, negative = cell killing [1, 3] -1.32% | activity, negative = cell killing [1, 4] -18.5% | activity, negative = cell killing [1, 5] -11.4% | activity, negative = cell killing [1, 6] -34.2% | Potency (astro)

CC(C)[N+](C)(CCOC(=O)C1c2ccccc2Oc2ccccc21)C(C)C
inactive: Potency (JEG-3) | Potency (OV90) | Potency (PA-1) | Potency (SKOV3) | Potency (Tov-21-G) | Potency (Tov112D) | activity, negative = cell killing [1, 3] -4.27% | activity, negative = cell killing [1, 4] -14.8% | activity, negative = cell killing [1, 5] -16.6% | activity, negative = cell killing [1, 6] -11.5% | Potency (astro)

CCCC(C(=O)OCCN(CC)CC)(c1ccccc1)c1ccccc1
active: Potency (OV90) 12.6 µM
inactive: Potency (JEG-3)

COCCc1ccc(OCC(O)CNC(C)C)cc1 (centres undefined)
inactive: Potency (JEG-3) | Potency (OV90) | Potency (PA-1) | Potency (SKOV3) | Potency (Tov-21-G) | Potency (Tov112D) | activity, negative = cell killing [1, 3] -10.1% and -7.19% and -6.43% | activity, negative = cell killing [1, 4] 1.85% and 20.6% and -26.1% | activity, negative = cell killing [1, 5] -33.9% | activity, negative = cell killing [1, 6] -0.129% and -0.523% | Potency (astro)

NC(=Nc1ccccc1)Nc1ccccc1
active: Potency ([1]; tumour line A) 25.1 µM
14.1 µM (active) and inactive: Potency (OV90)
inactive: Potency (JEG-3) | Potency (PA-1) | Potency (SKOV3) | Potency (Tov-21-G) | Potency (Tov112D) | activity, negative = cell killing [1, 3] -2.03% | activity, negative = cell killing [1, 4] -11.9% | activity, negative = cell killing [1, 6] 5.57% | activity, negative = cell killing ([1]; at 91.6 µM (top of the series), tumour line B) -24.2% | activity, negative = cell killing ([1]; at 91.6 µM (top of the series), tumour line D) -23% | activity, negative = cell killing ([1]; at 99.2 µM (top of the series), tumour line C) 19% | Potency (astro) | max response [2] -0.275% and 5.17%

C[C@]12CC[C@@H]3c4ccc(O)cc4C[C@@H](CCCCCCCCCS(=O)CCCC(F)(F)C(F)(F)F)[C@H]3[C@@H]1CC[C@@H]2O (some centres undefined)
inactive: Potency (JEG-3) | Potency (OV90) | Potency (PA-1) | Potency (SKOV3) | Potency (Tov-21-G) | Potency (Tov112D) | activity, negative = cell killing [1, 3] 11.9% | activity, negative = cell killing [1, 4] -8.98% | activity, negative = cell killing [1, 6] 16.6% | Potency (astro)
active: Potency ([1]; tumour line A) 4.47 µM

CC1=C(C)C(=O)C(CCCCC#CCCCC#CCO)=C(C)C1=O
inactive: Potency (JEG-3) | Potency (OV90) | Potency (PA-1) | Potency (SKOV3) | Potency (Tov-21-G) | Potency (Tov112D)

NC(=O)c1ncn([C@@H]2O[C@H](CO)[C@@H](O)[C@H]2O)c1O
inactive: Potency (JEG-3) | Potency (OV90) | Potency (PA-1) | Potency (SKOV3) | Potency (Tov-21-G) | Potency (Tov112D) | activity, negative = cell killing [1, 3] -12.1% | activity, negative = cell killing [1, 4] 11.4% | activity, negative = cell killing [1, 5] -0.128% | activity, negative = cell killing [1, 6] -22.4% | Potency (astro)

CN(C)CCCN1c2ccccc2Sc2ccc(C(F)(F)F)cc21
inactive: Potency (JEG-3)

Cc1ccc(=O)n(-c2ccccc2)c1
inactive: Potency (JEG-3) | Potency (OV90) | Potency (PA-1) | Potency (SKOV3) | Potency (Tov-21-G) | Potency (Tov112D) | activity, negative = cell killing [1, 3] -7.87% | activity, negative = cell killing [1, 4] 11.3% | activity, negative = cell killing [1, 5] -13.3% | activity, negative = cell killing [1, 6] -7.43% | Potency (astro)

C[C@@H](O)[C@H]1C(=O)N2C(C(=O)O)=C(SCCN=CN)C[C@H]12
inactive: Potency (JEG-3) | Potency (OV90) | Potency (PA-1) | Potency (SKOV3) | Potency (Tov-21-G) | Potency (Tov112D) | activity, negative = cell killing [1, 7] -11.4% | activity, negative = cell killing [1, 8] -16.2% | activity, negative = cell killing [1, 9] -8.7% | activity, negative = cell killing [1, 10] -14.5% | Potency (astro)

C[N+](C)(C)CCCCCCCCCC[N+](C)(C)C
inactive: Potency (JEG-3) | Potency (OV90) | Potency (PA-1) | Potency (SKOV3) | Potency (Tov-21-G) | Potency (Tov112D) | activity, negative = cell killing [1, 3] -8.43% | activity, negative = cell killing [1, 4] -24.4% | activity, negative = cell killing [1, 5] -24.5% | activity, negative = cell killing [1, 6] -2.46% | Potency (astro)

CC[N+](C)(C)c1cccc(O)c1
inactive: Potency (JEG-3) | Potency (OV90) | Potency (PA-1) | Potency (SKOV3) | Potency (Tov-21-G) | Potency (Tov112D) | activity, negative = cell killing [1, 7] -0.675% | activity, negative = cell killing [1, 8] -16.9% | activity, negative = cell killing [1, 9] -14.7% | activity, negative = cell killing [1, 10] -22.7% | Potency (astro)

FC(F)(F)c1ccccc1-n1ccnc1
inactive: Potency (JEG-3) | Potency (OV90) | Potency (PA-1) | Potency (SKOV3) | Potency (Tov-21-G) | Potency (Tov112D) | activity, negative = cell killing [1, 3] -13.1% | activity, negative = cell killing [1, 4] -9.1% | activity, negative = cell killing [1, 5] -27.4% | activity, negative = cell killing [1, 6] -16.7% | Potency (astro)

COc1ccc([C@@H]2Sc3ccccc3N(CCN(C)C)C(=O)[C@@H]2OC(C)=O)cc1
inactive: Potency (JEG-3) | Potency (OV90) | Potency (PA-1) | Potency (SKOV3) | Potency (Tov-21-G) | Potency (Tov112D) | activity, negative = cell killing [1, 6] -13.9%
